# Screening results from PubChem BioAssay.
# Shown are actives, neighbours in structure and some others; about 7.7% of the full set was active somewhere.
# Sm TGR inh: blocks Schistosoma mansoni thioredoxin glutathione reductase. 360,000 tested, 3% active. purified TGR, DTNB reduction, TNB absorbance 405 nm. Q962Y6. Potency, µM (top dose mostly 114 µM), most hits filed as inhibitors; further: nearly all actives have a fitted effect of over 60% in size
#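 Kinetic colorimetric format: TGR-catalysed, NADPH-driven DTNB reduction monitored via TNB absorbance. Enzyme dispensed at 20 nM; compound exposure 15 min at room temperature before reaction start.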
# RE007 growth inh: less growth of the S. pombe RE007 Vpr strain. 360,000 tested, 0.21% active. Potency, µM (highest dose often 92.2 µM), most hits filed as inhibitors. S. pombe RE007 Vpr strain, BacTiter-Glo ATP luminescence, 24 h; active means well fitted falling curve with a large enough effect; inconclusive means small, poorly fitted or top-dose-only effect; inactive means no such curve, though single readings can be large or run the other way; further: nearly all actives have a fitted effect of over 50% in size
#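 Fission yeast RE007 carrying one integrated HIV-1 vpr copy, seeded at OD 0.01 in PMG+AL medium with 23 nL pinned compound. Grown 24 h at 30 degrees; viability read by BacTiter-Glo luminescence after 5 min.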
# HCMV antiviral: blocks human cytomegalovirus replication. activity change, negative = inhibition, % at 57.5 µM. HFF cells, HCMV-luciferase reporter, 72 h; stronger effect = lower value. AID 1259415. 410,000 tested, 4.5% active; in the data active means activity change below about -60%; inconclusive means no clear call, values can overlap the other calls; inactive means above about -39%
#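 Cell-based, HFFs, 1000 cells/well, 16 h 37C; cpds in DMSO + HCMV-luc, MOI 1 PFU/cell; 72 h 37C; OneGlo luminescence after 5 min RT; norm. to buffer vs Salinomycin 10uM.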
# Giardia FBPA inh: blocks Giardia fructose-bisphosphate aldolase activity. A8B2U2. purified Giardia FBPA. Potency, µM (highest dose often 59.6 µM), hits mostly inhibitors. 290,000 tested, 0.71% active. AID 2451; further: nearly all actives have a fitted effect of over 55% in size
# Target sequence (A8B2U2 whole entry, looked up): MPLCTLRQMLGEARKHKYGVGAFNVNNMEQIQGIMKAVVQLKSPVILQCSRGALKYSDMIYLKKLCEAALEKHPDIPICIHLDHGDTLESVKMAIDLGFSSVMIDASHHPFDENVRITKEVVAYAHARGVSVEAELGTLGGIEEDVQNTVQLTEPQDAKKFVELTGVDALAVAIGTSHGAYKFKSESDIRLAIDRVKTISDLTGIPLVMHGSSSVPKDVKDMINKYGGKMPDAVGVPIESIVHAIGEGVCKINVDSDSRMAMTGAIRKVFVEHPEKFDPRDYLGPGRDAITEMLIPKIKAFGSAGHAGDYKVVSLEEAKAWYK
#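 Giardia FBPA (40 nM reagent) was preincubated 10 min at RT with compound (up to 57.5 uM final), then substrate plus GAPDH/TPI/NAD/arsenate coupling system with diaphorase/resazurin was added; resorufin fluorescence (525/598 nm) was read after 20 min.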
# TbPYK inhibitor: blocks Trypanosoma brucei pyruvate kinase; TbPYK enzyme, Kinase-Glo Plus ATP luminescence, 45 min; Potency, µM (doses to about 76.8 µM), hits mostly inhibitors; 410,000 tested, 0.12% active; AID 624173; further: nearly all actives have a fitted effect of over 50% in size
#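 Activity of T. brucei pyruvate kinase was followed by Kinase-Glo Plus luminescence after the enzyme reacted 45 min at room temperature with 130 uM ADP (final) and substrate. Test compounds were added before ADP at multiple concentrations.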
# FMDV antiviral: foot and mouth disease virus antiviral activity. FMDV antiviral cell-based qHTS. Potency, µM (highest dose often 57.9 µM), hits mostly inhibitors. AID 1159524. 410,000 tested, 1.2% active; calls by dose curve; tested in HEK293T cells; further: read-out not given here; nearly all actives have a fitted effect of over 45% in size
# A number is an active result; i = inactive; ? = inconclusive; nt = not tested or not shown; ! = not confirmed by another sample. Unless noted, the call rests on the fitted dose curve; in most records, active means well fitted curve in the direction sought with a large enough effect; inconclusive means small, poorly fitted or top-dose-only effect, or another doubt; inactive means no such curve, though single readings can be large; an effect the other way counts as inactive or inconclusive.
SMILES,Sm TGR inh,RE007 growth inh,HCMV antiviral,Giardia FBPA inh,TbPYK inhibitor,FMDV antiviral
CCCC1=Nc2cc(C(=O)NC3CCCCC3)ccc2Sc2ccc(C)cc21,i,nt,-91,nt,i,i
c1ccc2c(N3CCCC3)nc(-c3ccncc3)nc2c1,i,?,i,i,i,14µM
CC1(C)Cc2ccccc2C(/C(=N\Nc2cccc(Cl)c2)C(N)=O)=N1,i,i,-102,i,i,?
COc1cc2cc(NC(C)=O)cc(NCc3ccccc3)c2cc1OC,35µM,i,i,?,i,i
COc1ccc(CN(C)C(=O)CCl)cc1,22.4µM,i,i,i,i,?
CCc1cc(=O)oc2c3c(cc(OCC(=O)NCCCOC)c12)OC(C)(C)CC3,i,i,-68.6,i,i,i
COC(=O)c1cccc(NC(=O)CSc2nc3cccnc3n2C)c1,i,i,?,i,i,16µM
CC1(C)CC(NCCN2CCN(C3=CC(=C(C#N)C#N)CC(C)(C)C3)CC2)=CC(=C(C#N)C#N)C1,i,i,-63,i,i,i
CC[C@H]1C2=C3C(CC[C@H]4C(OCc5ccc(F)cc5C(F)(F)F)OC[C@](C)([C@@H]34)N(C(=O)OC(C)(C)C)C2)C(COC(C)=O)C1COC(C)=O (some centres not stated),nt,nt,nt,i,nt,nt
O=C(O)c1cc(/C=C/c2ccc(N3CCOCC3)c([N+](=O)[O-])c2)nc2ccccc12,i,i,i,i,i,i
O=C(NCCc1ccc(Cl)cc1)c1ccc(CS(=O)Cc2ccccc2Cl)o1 (configuration not stated),32µM!,i,-66!,nt,i,?
CN(Cc1cnc2nc(N)nc(N)c2n1)c1ccc(C(=O)NC(CCC(=O)O)C(=O)O)cc1 (configuration not stated),nt,i,-97,i,i,i
CCn1c(CNC(=O)c2ccco2)nnc1SCC(=O)c1ccccc1,i,i,-61.8,i,i,i
Nc1nn(-c2ccccc2)nc1C(=O)OCc1ccc(Cl)cc1,i,nt,i,nt,i,i
CO[C@H]1[C@H](NC(=O)c2cccs2)c2ccccc2C12CCN(Cc1cccn1-c1cccnc1)CC2,nt,nt,nt,nt,nt,i
CC1(C(=O)O)CCN1C(=O)c1ccccc1F (configuration not stated),nt,i,i,nt,i,5µM
O=S(=O)(c1ccccc1)c1nc(-c2ccco2)oc1NCc1cccnc1,25µM,i,?,i,i,i
COc1ccc(C(=O)Nc2ccc3nc(SCC(=O)N(C)c4ccccc4)sc3c2)cc1,i,nt,-74,nt,i,35µM
O=c1[nH]c2cc3c(cc2cc1CN(Cc1cccnc1)Cc1nnnn1Cc1ccco1)OCCO3,14µM,i,i,?,i,i
c1ccc(-c2csc3ncnc(NCCCN4CCOCC4)c23)cc1,i,i,?,i,i,?
CCCNC(=O)N1[C@@H]2CN(C(=O)Nc3ccccc3)c3ccccc3[C@@H]2[C@@H]1CO,nt,nt,i,nt,nt,nt
OCC1OC(C(N=Nc2ccccc2)=NNc2ccccc2)C(O)C1O (configuration not stated),nt,nt,i,nt,nt,nt
CCCCC[C@H](O)/C=C/[C@@H]1[C@H]2C/C(=C/CCCC(=O)O)C[C@H]2C[C@H]1O,nt,nt,nt,i,nt,i
CCOc1ccc(C(=O)c2ccc(O)c(O)c2O)cc1,nt,nt,nt,16µM,nt,i
COC(=O)[C@H]1[C@H](CO)[C@H]2Cn3c(ccc(Br)c3=O)[C@H]2N1C(C)=O,nt,nt,i,nt,nt,nt
COc1cccc(NC(=O)Cn2cnc3c(nc4n3CCCCC4)c2=O)c1,i,nt,i,nt,i,i
